This experiment has as its target Eukaryotic translation initiation factor 4H (Homo sapiens) (UniProt Q15056). In words: eIF4H binding inhibition – biochemical, uHTS, fluorescence polarization, translation initiation inhibitor project, primary screen (AID 2012).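 Also: calls also rest on retests at 20 µM and on dose response follow-up.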 The note with it: eIF4H fluorescence polarization binding assay, stronger effect = higher value.

Each structure is given as a SMILES string. Out of some 290,000 compounds screened, about 2,700 (0.93%) were called active. No rule for the calls is given here. Only a selection was taken, and actives are over-represented in it overall.

One may read the inhibition as the change of the read-out against control, counted positive when it falls. In the case of `CC(/C=N/NC(=O)c1cc(-c2ccc3ccccc3c2)n[nH]1)=C\c1ccco1`, the inhibition is 66.1% (inactive) (at 35 µM) and -19.6% (confirmation average, at 20 µM).
Take `Oc1ccc(-c2cccc(-c3ccc(O)cc3)c2)cc1`: where the note is “at 35 µM”, the inhibition is 2% (inactive).
For `O=C(CNC(=O)c1ccc(Br)o1)NCC1CCCO1` (stereo not given), the inhibition (at 35 µM) was -11.8% (inactive).
In the case of `CCSCc1nc(N)nc(NCCc2ccccc2)n1`, the inhibition (at 35 µM) is -0.9% (inactive).
Consider `c1ccc(CSc2nnc(-c3ccco3)c(-c3ccco3)n2)cc1`, for which the inhibition (at 35 µM) was 94.6% (active).
Same read-out and setting: the figure for `Cc1ccc(Cn2c(C)nc3c(c2=O)c2nc4ccccc4nc2n3Cc2ccco2)cc1` is 18% (inactive); for `Cc1ccc2[nH]c3c(c2c1)CN(C(=O)CN1CCN(c2ccccc2)CC1)CC3` it is 76.8% (active); for `COc1ccc(CNC(=O)C(Cc2ccccc2)n2cccc2)cc1` (stereo not given) it is 1.8% (inactive).
For `Cc1ccc(C(C[N+](=O)[O-])c2c(C)cc3ccccn23)cc1` (stereo not given), the inhibition is, setting by setting: (at 35 µM) 54.1% (active); (confirmation average, at 20 µM) 84.9%.
On to `CCCc1ccc(OCC(O)CN2CCN(CCO)CC2)cc1` (stereo not given), for which the inhibition (at 35 µM) is -2.4% (inactive).
With `O=C1OCC2=C1C(c1ccccc1)CC(=O)N2c1cccc(F)c1` (stereo not given), the inhibition (at 35 µM) is 4.2% (active) and the inhibition (confirmation average, at 20 µM) worked out at 96.6%.
Consider `CSc1nc(-c2ccco2)nn1C(=O)CCc1ccccc1`, for which, where the note is “at 35 µM”, the inhibition is -7.7% (inactive).
As for `O=[N+]([O-])c1ccc(NC(=S)N2CCN(c3ccccn3)CC2)cc1`, the inhibition (at 35 µM) was -4.4% (inactive).
Consider `CCOc1ccc(N(CC(=O)NCC2CCCO2)S(=O)(=O)c2ccc(C)cc2)cc1` (stereo not given), for which, where the note is “at 35 µM”, the inhibition is 11.5% (inactive).
As to `COc1cccc(NC(=S)NCc2ccco2)c1`, the inhibition (at 35 µM) was 22.2% (inactive).
The same measure, in the same setting: the figure for `CCS(=O)(=O)N1CCC(N2CCN(c3ccccc3)CC2)CC1` is 7.8% (inactive); for `CN1CCN(C(=O)C(=O)c2cn(CC(=O)N3CCCC3)c3ccccc23)CC1` it is -7.2% (inactive).
As for `CS(=O)(=O)c1sc2nc(-c3ccccc3)cc(-c3ccccc3)c2c1N`, for the setting “at 35 µM”, the inhibition was 98.5% (active).
On the same count and under the same terms, the figure for `CCOc1cccc(=O)c2c(C)n(CC3CCCO3)c(C)c12` (stereo not given) is 79.5% (active); for `COc1ccc(CN2CCN(C(=O)CCC(=O)Nc3nnc(C(C)C)s3)CC2)cc1F` it is -7.1% (inactive).
`COc1ccc(C(=O)NC(=S)N2CCCCC2c2cccnc2)cc1OC` (stereo not given): for the setting “at 35 µM”, the inhibition was 2% (inactive).
Still for that read-out and setting: for `Cc1c(C)c2ccc(OCC(=O)N3CCC(C(=O)O)CC3)c(C)c2oc1=O` the value was -4% (inactive).
Same read-out and setting: the figure for `COc1ccc(NC(=O)CN(C)C(=O)CNC(=O)C2CCCCC2)cc1` is -4% (inactive); for `Cc1cccc(NS(=O)(=O)c2ccc(-c3cnc(C4CC4)o3)cc2)c1` it is -2.4% (inactive).
For `O=C(Nc1ncc2c(n1)-c1ccccc1OC2)c1ccc(Cl)cc1`, the inhibition (at 35 µM) is -10.3% (inactive).
Turning to `O=C(CC1CCCCC1)NCc1ccco1`, the inhibition (at 35 µM) is -6.2% (inactive).
The same measure, in the same setting: the figure for `CCOC(=O)c1c(S(=O)(=O)NCC(=O)Nc2ccc(C)cc2)c(C)n(C)c1C` is -0.1% (inactive).
As for `COc1cc(/C=N/O)ccc1OCc1ccc([N+](=O)[O-])cc1`, the inhibition (at 35 µM) was 0.1% (inactive).
In the case of `CC(=O)c1cnc(SCCN2C(=O)c3ccccc3C2=O)nc1C`, for the setting “at 35 µM”, the inhibition was -11.9% (inactive).
Turning to `Cc1c(Cl)cnc(NC(=O)COC(=O)c2ccc(S(=O)(=O)NCc3ccco3)cc2)c1Cl`, the inhibition is 58.6% (active) (at 35 µM) and 87.4% (confirmation average, at 20 µM).
On to `CCOC(=O)c1c(C)[nH]c(C2=NNC(=NC(C)COC)SC2)c1C` (stereo not given), for which the inhibition is, setting by setting: (at 35 µM) -1.8% (active); (confirmation average, at 20 µM) 93.1%.
For the compound `Brc1ccc(CSc2ccc(-c3ccco3)nn2)cc1`, the inhibition is, setting by setting: (at 35 µM) 61% (inactive); (confirmation average, at 20 µM) -1.3%.
On to `Cc1nc(NC(=O)c2ccc3c(c2)OCCO3)ccc1Br`, for which the inhibition (at 35 µM) was -4.6% (inactive).
Still for that read-out and setting: for `Cc1cc2occ(CC(=O)NNC(=O)c3ccccc3F)c2cc1C` the value was -3% (inactive); for `COc1ccc(-c2nnc3n2CCCCC3)cc1`, -12.1% (inactive); for `O=c1[nH]c(=S)[nH]c2[nH]c(=S)[nH]c12`, 88.2% (active).
As for `CCCc1nc(-c2cc3cc(C)ccc3[nH]c2=O)no1`, the inhibition was 2.5% (active) (at 35 µM) and 79.5% (confirmation average, at 20 µM).
With `Cc1cc(C)c2nc(NC(=O)C3CCCO3)sc2c1` (stereo not given), for the setting “at 35 µM”, the inhibition was -3.8% (inactive).
Turning to `O=C(O)CCC(=O)Nc1ccc(OCC2CCCO2)cc1` (stereo not given), for the setting “at 35 µM”, the inhibition is 2.6% (inactive).
On the same count and under the same terms, the figure for `O=C(Nc1ccc(Cl)cc1)c1cccc(OC(=S)N2CCOCC2)c1` is -8.8% (inactive).
Turning to `Cc1cc(C)c(C(N)=O)c(Cl)n1`, the inhibition (at 35 µM) is 19.4% (active) and the inhibition (confirmation average, at 20 µM) amounted to 93.1%.
For `CN(CC1CCCN(CCc2cccc(C(F)(F)F)c2)C1)C(=O)c1ccc2nc[nH]c2c1` (stereo not given), the inhibition (at 35 µM) is -2% (inactive).
Still for that read-out and setting: for `Nc1c(C(=O)c2cccs2)sc2nsc(SCCN3CCCCC3)c12` the value was 47.9% (inactive); for `COc1ccc(S(=O)(=O)Nc2ccccc2C(=O)N2CCCC2)cc1C`, -2.4% (inactive).
On to `CN(CCOc1ccccc1)C(=O)c1cc(COc2c(F)cccc2F)on1`, for which the inhibition (at 35 µM) was -0.6% (inactive).
Still for that read-out and setting: the figure for `NS(=O)(=O)c1ccc(NC(=O)COC(=O)c2cc3ccccc3oc2=O)cc1` is -1.4% (inactive).
Consider `CCN(CC)C(=O)C(=O)Nc1cccc(Br)c1`, for which the inhibition (at 35 µM) is -3% (inactive).
For `NS(=O)(=O)c1ccc(CCNC(=O)Nc2ccc(Cl)cc2)cc1`, where the note is “at 35 µM”, the inhibition was -4.8% (inactive).
On to `Cc1cc(=O)oc(C)c1C(=O)NCCN(C)Cc1ccccc1`, for which, where the note is “at 35 µM”, the inhibition was 6.6% (inactive).
Take `Cc1nn(C)cc1S(=O)(=O)N1CCN(c2ccc(F)cc2)CC1`: under “at 35 µM”, the inhibition is 1% (inactive).
Same read-out and setting: the figure for `CC(=O)c1ccc(N2CCN(C(=O)C3CCN(S(=O)(=O)c4ccc5c(c4)CC(C)N5C(=O)C4CC4)CC3)CC2)cc1` (stereo not given) is -9.3% (inactive).
For `Cc1ccc(Cl)c(OCC(=O)N2CCc3ccccc3C2)c1`, the inhibition (at 35 µM) is -9.4% (inactive).
Same read-out and setting: the figure for `NC(=O)CN1CCCC1c1ccc2c(c1)OCCO2` (stereo not given) is 4.2% (inactive).
As to `O=S(=O)(c1ccc(Br)cc1)N1CCC(c2nc3ccccc3[nH]2)CC1`, under “at 35 µM”, the inhibition is -8.2% (inactive).
Regarding `N#Cc1ccccc1CN1C(=O)S/C(=C/c2cccn2-c2cccc(C(=O)O)c2)C1=O`, the inhibition (at 35 µM) was 81.6% (active) and the inhibition (confirmation average, at 20 µM) was found to be 74.8%.
Turning to `CN(C(=O)COC(=O)c1cc(-c2ccco2)nc2ccccc12)C1CCS(=O)(=O)C1` (stereo not given), under “at 35 µM”, the inhibition is 87.9% (active).
The same measure, in the same setting: the figure for `O=C(CN(C(=O)CCC(=O)Nc1nccs1)c1ccc(F)cc1)NCc1ccc2c(c1)OCO2` is -1.4% (inactive); for `O=C(O)CCCC(=O)N1N=C(c2ccco2)CC1c1ccco1` (stereo not given) it is 7.4% (inactive).
The same measure, in the same setting: the figure for `Cc1ccc(NC(=O)CCC(=O)c2ccc(Br)cc2)cc1` is -5% (inactive).
The same measure, in the same setting: the figure for `CO/N=C(\N)c1ccc([N+](=O)[O-])cc1` is 0.6% (inactive); for `Cc1cccc(NC(=O)Nc2nnc(-c3ccccc3)o2)c1` it is -0.2% (inactive).
